Mcl1-Noxa inh: Mcl-1/Noxa interaction inhibition. Q07820. TR-FRET Mcl-1/Noxa peptide binding, 2 h. inhibition, % at 21.7 µM. 1.5% of 220,000 active. AID 1022;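 active = compounds that cut the protein-peptide binding signal by more than 50% relative to plate controls in a single-dose test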;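 also: His-tagged Mcl-1 with rhodamine Noxa BH3 peptide and terbium anti-His antibody; 0% = Mcl-1 plus Noxa peptide wells and 100% = peptide-only wells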
14-3-3 Bad PPI: disrupts binding of bovine 14-3-3 zeta to phospho-Bad peptide. P63103. 0.71% of 220,000 active. TR-FRET 14-3-3zeta/Dy647-pBad peptide displacement, 1 h. inhibition, % at 21.7 µM;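 active = inhibition above about 70%, limit read from the data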;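 also: 0% = full 14-3-3 plus peptide FRET controls and 100% = background without 14-3-3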
Target sequence (P63103 whole entry, looked up): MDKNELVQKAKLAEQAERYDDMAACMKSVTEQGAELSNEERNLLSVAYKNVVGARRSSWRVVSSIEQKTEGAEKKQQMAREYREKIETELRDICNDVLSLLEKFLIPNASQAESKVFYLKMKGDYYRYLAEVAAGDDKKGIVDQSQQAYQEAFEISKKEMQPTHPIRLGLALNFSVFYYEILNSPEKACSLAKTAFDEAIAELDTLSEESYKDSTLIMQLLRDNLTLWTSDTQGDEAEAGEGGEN
p47phox inh: inhibitors of human p47phox binding; 0.53% of 220,000 active; inhibition, % at 24.7 µM; AID 1274; P14598; p47phox/p22phox peptide binding, fluorescence polarization, 2 h;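 active = inhibition above about 30%, limit read from the data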;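 also: 0% = p47phox with labelled peptide and 100% = labelled peptide alone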
Target sequence (P14598 whole entry, looked up): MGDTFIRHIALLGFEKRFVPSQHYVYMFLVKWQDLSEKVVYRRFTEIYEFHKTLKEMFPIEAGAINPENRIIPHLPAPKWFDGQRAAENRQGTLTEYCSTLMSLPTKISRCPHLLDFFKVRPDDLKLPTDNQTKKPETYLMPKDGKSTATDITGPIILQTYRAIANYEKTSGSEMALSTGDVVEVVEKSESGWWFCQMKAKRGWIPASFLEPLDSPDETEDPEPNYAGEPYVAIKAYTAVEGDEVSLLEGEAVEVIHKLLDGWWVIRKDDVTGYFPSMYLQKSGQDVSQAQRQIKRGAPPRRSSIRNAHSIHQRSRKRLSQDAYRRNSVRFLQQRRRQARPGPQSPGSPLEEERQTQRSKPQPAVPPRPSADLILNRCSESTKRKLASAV
Mcl1 Bid PPI: Mcl-1/Bid interaction inhibition; AID 1021; TR-FRET Mcl-1/Bid-Dy647 peptide binding, 1536-well; inhibition, % at 21.7 µM; 0.97% of 220,000 active; Q07820;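 active = compounds that cut the binding signal by more than half at the single screening dose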;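 also: His-tagged Mcl-1 with europium anti-His antibody binding Bid BH3 peptide; 0% = Mcl-1 plus peptide wells and 100% = peptide-only wells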
Mcl-1 Bim block: inhibitors of Bim-Mcl-1 interaction, human; Bead-based flow cytometry, Bim peptide-Mcl-1 binding; inhibition, % at 10 µM; AID 1009; 0.1% of 190,000 active; in the data active = inhibition above about 40%;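 also: 0% = no compound tracer wells and 100% = peptide blocker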
* hit, by the source's call; / = no result given; [ ] = another dose, or the depositor's remark. Sampled rows, rich in hits. Any-hit rate of the full collection: about 3.1%.

SMILES	Mcl1-Noxa inh	14-3-3 Bad PPI	p47phox inh	Mcl1 Bid PPI	Mcl-1 Bim block
Cc1onc(-c2ccccc2Cl)c1C(=O)N1CCOC12CCCCC2	6.1	-17.4	2.9	-35.4	3.0
CCn1c(C)nc2cc(C(N)=O)ccc21	8.6	-2.0	5.0	-11.9	/
CCOP(=O)(O)c1ccccc1OCCOCCOc1ccccc1P(=O)(O)OCC	53.5*	30.6	-19.9	29.5	-1.0
COc1ccc(C2C(C#N)=C(N)OC3=C2C(=O)CCC3)c(OC)c1OC (stereo not drawn)	16.2	-11.4	-2.7	-95.8	0.0
CCN(CCNC(=O)C1CCCN(Cc2nc(-c3ccc(OC)cc3)oc2C)C1)c1ccccc1 (stereo not drawn)	12.5	85.9*	-1.8	-69.2	0.0
CCOC(=O)/C(C#N)=N/Nc1ccc(S(=O)(=O)N2CCc3ccccc32)cc1	15.4	-21.2	-21.6	-31.8	0.0
COCCCNC(=O)/C(C#N)=C/c1ccc(OCC(=O)O)c(OC)c1	99.6*	25.6	-1.6	32.2	1.0
CCN(CC)c1ccc(/C=N/Nc2ccccc2)c(O)c1	56.6*	-9.6	-6.2	-123.4	0.0
Cn1nc(CC(=O)Nc2ccc(N3CCN(C(=O)OC(C)(C)C)CC3)cc2)c2ccccc2c1=O	29.2	24.7	30.9*	13.2	0.0
CC(C)N(CCNCc1nnc(-c2ccccc2)o1)C(C)C	21.3	14.5	-5.3	25.8	0.0
Cc1ccc(C(=O)Cn2nc(C(=O)O)c3ccccc3c2=O)cc1C	-12.8	1.5	-4.0	-9.7	/
O=C1/C(=C/C=C/c2ccco2)SC(=S)N1NS(=O)(=O)c1ccccc1	111.5*	88.8*	-38.1	74.5*	/
Cc1nnc(NN2CCOCC2)[nH]c1=O	2.2	11.2	0.6	0.6	-5.0
Cc1nonc1OCCNCc1c(C(=O)N2CCCCCCC2)nc2ccc(Cl)cn12	10.0	-17.6	-13.6	-23.3	-1.0
O=c1c(C(c2ccc(F)cc2)c2c(O)nc3n(c2=O)CCS3)c(O)nc2n1CCS2	14.0	0.1	-10.3	-24.1	/
C#CCOCCOCCOCCNc1nc(N2CCN(C(=O)[C@H](CCCCN)n3cc([C@@H](N)CO)nn3)CC2)nc(N2CCN(C(=O)[C@H](Cc3cc4ccccc4[nH]3)n3cc([C@@H](N)CO)nn3)CC2)n1	15.2	-0.2	38.9*	-36.4	/
CCOc1cc2c3c(c1)C(C)=CC(C)(C)N3C(=O)C2=O	8.1	-12.5	2.9	-62.3	0.0
O=c1c2cc3c(cc2[nH]c(=S)n1C1CCN(Cc2ccccc2)CC1)OCO3	2.6	-1.2	5.1	-43.2	-6.0
CCN1CCN(Cc2ccc(NC(=O)c3cc(NC(=O)c4cc5cccc(OC)c5o4)cc(OC)c3)cc2C(F)(F)F)CC1	24.5	36.2	56.7*	-7.2	/
COc1cc(OC)cc(C(=O)NNC(=O)NC2CCCCC2)c1	-2.6	-11.0	-6.2	-24.3	-3.0
CCc1c(C)sc(NC(=O)Cn2nc(C)c([N+](=O)[O-])c2C)c1C(N)=O	-28.8	9.7	-0.1	-45.1	-9.0
Cc1nnc(SCC(=O)N(C)c2ccccc2)n1Cc1ccccc1	-4.3	-14.8	-1.3	-17.5	-2.0
Cc1c(-n2c(SCC(N)=O)nc3ccccc3c2=O)c(=O)n(-c2ccccc2)n1C	10.6	-2.2	-9.4	-25.2	-4.0
CNS(=O)(=O)c1ccc(NC(=O)c2cncc(Br)c2)cc1	11.5	0.8	3.6	4.3	-1.0
COc1ccc(CN(C)CC(=O)NC(C)c2ccccc2)c(OC)c1 (stereo not drawn)	-24.2	12.6	/	56.3*	3.0
SMILES	Mcl1-Noxa inh	14-3-3 Bad PPI	p47phox inh	Mcl1 Bid PPI	Mcl-1 Bim block
O=c1oc2cc(O)ccc2c2ccccc12	3.8	3.0	2.7	32.9	-91.0
CC(C)(C)NC(=O)c1ccccc1NC(=O)C1CCCO1 (stereo not drawn)	30.3	2.6	0.6	-24.3	-3.0
COc1cccc(Cn2c(=O)c3[nH]cnc3n(-c3ccccc3C)c2=O)c1	18.8	8.5	3.0	-3.7	/
COc1ccc(-c2csc(Nc3ncccc3C)n2)cc1OC	35.8	4.1	3.9	-9.6	1.0
CCCc1ccc(OCc2nc(-c3ccc(NC(=O)c4ccco4)cc3)no2)cc1	6.6	21.8	-35.5	60.1*	-6.0
COc1cccc(C(=O)N2CCN(C3CCN(Cc4ccccc4)CC3)CC2)c1	33.4	57.5	-9.9	15.2	3.0
C#Cc1ccc([C@@H]2C=C(C(=O)N3CCOCC3)O[C@H](OCC)[C@H]2CCCO)cc1	-7.7	-0.3	/	2.6	-1.0
CCOC(=O)C1=C(CP(=O)(c2ccccc2)c2ccccc2)NC(=O)NC1c1ccc(OC)cc1 (stereo not drawn)	4.4	7.7	0.8	-2.9	74.0*
CCN1CCN(Cc2ccc(NC(=O)c3ccc(C)c(NC(=O)C4=NN(c5ccccc5)C(=O)C4)c3)cc2C(F)(F)F)CC1	63.2*	62.9	3.9	-57.7	/
O=C(Cn1cccn1)c1ccccc1	-8.4	-10.8	0.0	-11.2	2.0
O=C(O)c1cccc(S(=O)(=O)Nc2ccc([N+](=O)[O-])cc2O)c1	-11.9	-0.6	-6.5	-110.0	/
O=C(Nc1ccccc1N1CCOCC1)c1ccc(Cl)nc1	3.6	-10.4	0.8	-50.4	-3.0
Cc1c([N+](=O)[O-])c(C(=O)Sc2ccc(Br)cc2)nn1C	35.2	9.0	39.1*	-1.2	/
Cc1c(N=Nc2c(-c3ccc([N+](=O)[O-])cc3)[nH]n(C(N)=S)c2=O)cccc1[N+](=O)[O-]	115.7*	91.6*	22.2	97.8*	0.0
CCOc1ccccc1NC(=S)N1CCC(NC(=O)C(C)(C)C)CC1	10.1	3.2	0.8	-10.8	1.0
Cc1ccc2[nH]c(=O)c(-c3nc4cc(C)ccn4c3NCc3ccco3)cc2c1	59.8*	62.9	3.2	80.1*	0.0
CC(C)c1ccccc1NC(=S)NCc1ccncc1	4.7	-27.0	-6.0	-51.2	-3.0
N#Cc1c(-c2ccccc2)c(-c2ccccc2)nn(CC(=O)NNC(=O)Nc2ccc(Cl)c(Cl)c2)c1=O	-41.4	-8.7	-4.8	-39.9	1.0
Cc1ccc(/C=c2/sc3nnc(-c4ccccc4Cl)n3c2=O)o1	39.1	5.1	-32.0	-21.6	-5.0
COc1ccc(C(=O)N2CCN(Cc3cc(OC)c(O)c(OC)c3)CC2)cc1OC	23.6	27.5	-10.1	58.5*	0.0
CC(=O)Nc1ccc(C2=NNC(=Nc3ccc(S(=O)(=O)N4CCOCC4)cc3)SC2)cc1	80.2*	4.3	-39.3	-20.5	/
CCCS(=O)(=O)N1CCN(CC2CC=CCC2)CC1 (stereo not drawn)	15.7	73.1*	-10.7	28.6	-1.0
COc1ccc(/C=C/C(=O)NCC(c2ccc(F)cc2)N2CCOCC2)cc1OC (stereo not drawn)	-1.9	-3.0	1.9	-5.8	/
COc1cccc(OC)c1C(=O)Nc1ccccc1C(=O)N1CCOCC1	-2.0	4.1	-1.4	83.9*	-2.0
O=C(NCc1cccnc1)/C(=C\c1ccc(-c2ccc(Cl)c(Cl)c2)o1)S(=O)(=O)c1ccccc1	40.2	-6.5	-56.2	54.7*	-5.0
COc1ccc(/C=C/C(=O)NC(=S)Nc2cc([N+](=O)[O-])ccc2O)cc1OC	92.8*	49.2	-56.5	13.2	0.0
FC(F)(F)c1ccc2c(c1)NCC1CCCN21 (stereo not drawn)	35.0	-5.9	51.0*	-11.3	0.0
CN(/N=C/c1cccnc1)c1cnc2ccccc2n1	-3.0	-7.2	3.7	-25.9	2.0
